Measurements taken from paper PMC5540273 (PLoS ONE, 2017).

Tested on: CDKL3
Conditions: concentration: 1 μM, replicates: in singlicate; n = 1
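Note: KINOMEscan kinase panel screen.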

| Compound | %Inh |
| --- | --- |
| O=C(O)C(F)(F)F.O=C(O)C(F)(F)F.O=c1[nH]ccc2nc(N[C@@H]3CCCNC3)nc(Nc3ccc(S(=O)(=O)N4CCOCC4)cc3)c12 [GSK2177277] | 0% |
| Cc1ccc(C(=O)N2CC[C@@H](O)C2)cc1-n1c(C)cc(OCc2ccc(F)cc2F)c(Br)c1=O | 1% |
| Cl.c1ccc(-c2ccc3c(Nc4ccc5[nH]ccc5c4)ccnc3c2)nc1 [GW440138] | 0% |
| CCCCc1nn2ncccc2c1-c1ccnc(Nc2ccc(N3CCN(C)CC3)cc2)n1 [GW684941] | 66% |
| COc1ccc(Nc2nccc(NCCNC(=O)c3cc4ccccc4s3)n2)cc1 [GSK1379896] | 0% |
| COc1ccc(Nc2nccc(N3CCC(NC(=O)Nc4cccc(OC)c4)C3)n2)cc1 (stereo not shown) [GSK1379742] | 0% |
| O=C(Nc1ccccc1F)NC1CCN(c2ccnc(Nc3ccc(F)cc3)n2)CC1 [GSK1379800] | 0% |
| Cn1cc(-c2ccc3c(c2)CCN3C(=O)Cc2cccc(F)c2)c2c(N)ncnc21 [GSK2603358] | 0% |
| CCc1ccc(-c2ccc3c(c2)-c2c(cnn2C)S(=O)(=O)N3C)cc1 | 20% |
| COc1cc(Nc2nccc(-c3c(-c4cccc(NC(=O)c5c(F)cccc5F)c4)nn4ccccc34)n2)cc(OC)c1OC [GSK323521] | 13% |
| O=C(Nc1cccc(Oc2ccc3nc(NC(=O)C4CC4)cn3n2)c1)c1ccccc1C(F)(F)F | 0% |
| O=c1[nH]cc(-c2ccc(N3CCOCC3)cc2)c2sc(-c3cn[nH]c3)cc12 [GSK2276055] | 0% |
| Cc1cccc(Nc2nc(N[C@H]3CCNC3)ncc2C(N)=O)c1.Cl [GSK2197149] | 0% |
| Nc1ncc(-c2cccnc2)c2scc(-c3ccc4c(c3)CCN4C(=O)Cc3ccccc3)c12 [GSK683281] | 0% |
| Cl.Cl.NCC(C(=O)Nc1cc(Br)c(-c2ccnc3[nH]ccc23)s1)c1ccccc1 (stereo not shown) [GSK1269851] | 0% |
| Fc1ccc(-c2ncn(C3CCNCC3)c2-c2ccnc(Oc3ccc(-c4ccccc4)cc3)n2)cc1 [SB-245391] | 32% |
| Cl.c1ccc(-c2ccc3c(Nc4ccc5[nH]ncc5c4)ccnc3c2)nc1 [GW440137] | 0% |
| Cl.NC(=O)c1cccc(Nc2nccc(Nc3ccc(Oc4c(Cl)cccc4Cl)c(Cl)c3)n2)c1 [GW659009] | 0% |
| O=C(Nc1cccc(-c2nn3ncccc3c2-c2ccnc(Nc3ccccc3)n2)c1)c1c(F)cccc1F [GSK198271] | 0% |
| COC(=O)Nc1nc2ccc(Oc3ccc(NC(=O)Nc4cc(C(F)(F)F)ccc4F)cc3)cc2n1C.Cl [GW692089] | 0% |
| Oc1cc(Nc2ccnc3cc(I)ccc23)ccc1F [GW552771] | 0% |
| CC(C)c1nc(-c2cccc(NS(=O)(=O)c3c(F)cccc3F)c2F)c(-c2ccnc(Nc3ccc(N4CCOCC4)nc3)n2)s1 [GSK2008607] | 4% |
| CCn1c(-c2nonc2N)nc2c(C#CC(C)(C)O)nc(OC[C@H](N)c3ccccc3)cc21 [GSK943949] | 0% |
| CC(C)(C)c1ccc2nccc(Nc3cccc(O)c3)c2c1 [GW856795] | 19% |

Tested on: CDKL5
Conditions: concentration: 1 μM, replicates: in singlicate; n = 1

| Compound | %Inh |
| --- | --- |
| CN1CCN(CCCNc2nccc(-c3c(-c4ccc(F)cc4)nn4cc(C(F)(F)F)ccc34)n2)CC1 [GW621581] | 0% |
| C[C@@H]1CC[C@@H](C(=O)Nc2ccccc2)CN1c1cc(-c2ccc3c(N)n[nH]c3c2)nc(N)n1 [GSK2286062] | 0% |
| Cl.Cl.NCC(NCc1ccc(-c2ccnc3[nH]ccc23)s1)c1ccccc1 (stereo not shown) [GSK1321565] | 0% |
| Nc1n[nH]c2cnc(-c3ccccc3)cc12 [SB-642124] | 0% |
| COc1cccc(NC(=O)NC2CCN(c3ccnc(Nc4cc(OC)c(OC)c(OC)c4)n3)C2)c1 (stereo not shown) [GSK1379763] | 0% |
| COc1cccc(C(=O)Nc2cccc(Oc3ccc4nc(NC(=O)C5CC5)cn4n3)c2)c1 | 0% |
| c1ccc(-c2n[nH]cc2Nc2ccnc3ccccc23)nc1 [GW694077] | 0% |
| O=C(Nc1cccc(-c2nn3ccccc3c2-c2ccnc(Nc3cccc(C(F)(F)F)c3)n2)c1)c1c(F)cccc1F [GSK292658] | 0% |
| CSc1cccc2c(-c3ccncn3)c(-c3ccc(F)cc3)nn12 [GW514786] | 3% |
| COc1ccc(CNC(=O)NC2CCN(c3ccnc(Nc4ccc(F)cc4)n3)CC2)cc1 [GSK1379788] | 0% |
| COCCOCCOc1cc2ncc3c4ccc(C#N)cc4[nH]c3c2cc1OC | 0% |
| FC(F)(F)c1ccc(/C=C/c2cncnc2Nc2ccc3[nH]c(Cc4ccccc4)nc3c2)cc1 [GW709199] | 0% |
| COc1cc(Nc2nccc(N3CCC(NC(=O)Nc4cccc(C(C)=O)c4)C3)n2)cc(OC)c1OC (stereo not shown) [GSK1379753] | 0% |
| O=C(O)C(F)(F)F.O=C(O)C(F)(F)F.O=c1[nH]ccc2nc(N[C@@H]3CCCNC3)nc(Nc3ccc(S(=O)(=O)N4CCOCC4)cc3)c12 [GSK2177277] | 42% |
| Cc1ccc(C(=O)N2CC[C@@H](O)C2)cc1-n1c(C)cc(OCc2ccc(F)cc2F)c(Br)c1=O | 0% |
| Cl.c1ccc(-c2ccc3c(Nc4ccc5[nH]ccc5c4)ccnc3c2)nc1 [GW440138] | 0% |
| CCCCc1nn2ncccc2c1-c1ccnc(Nc2ccc(N3CCN(C)CC3)cc2)n1 [GW684941] | 0% |
| COc1ccc(Nc2nccc(NCCNC(=O)c3cc4ccccc4s3)n2)cc1 [GSK1379896] | 0% |
| COc1ccc(Nc2nccc(N3CCC(NC(=O)Nc4cccc(OC)c4)C3)n2)cc1 (stereo not shown) [GSK1379742] | 0% |

| Compound | %Inh |
| --- | --- |
| O=C(Nc1ccccc1F)NC1CCN(c2ccnc(Nc3ccc(F)cc3)n2)CC1 [GSK1379800] | 0% |
| Cn1cc(-c2ccc3c(c2)CCN3C(=O)Cc2cccc(F)c2)c2c(N)ncnc21 [GSK2603358] | 0% |
| CCc1ccc(-c2ccc3c(c2)-c2c(cnn2C)S(=O)(=O)N3C)cc1 | 0% |
| COc1cc(Nc2nccc(-c3c(-c4cccc(NC(=O)c5c(F)cccc5F)c4)nn4ccccc34)n2)cc(OC)c1OC [GSK323521] | 2% |
| O=C(Nc1cccc(Oc2ccc3nc(NC(=O)C4CC4)cn3n2)c1)c1ccccc1C(F)(F)F | 7% |
| O=c1[nH]cc(-c2ccc(N3CCOCC3)cc2)c2sc(-c3cn[nH]c3)cc12 [GSK2276055] | 0% |
| Cc1cccc(Nc2nc(N[C@H]3CCNC3)ncc2C(N)=O)c1.Cl [GSK2197149] | 0% |
| Nc1ncc(-c2cccnc2)c2scc(-c3ccc4c(c3)CCN4C(=O)Cc3ccccc3)c12 [GSK683281] | 7% |
| Cl.Cl.NCC(C(=O)Nc1cc(Br)c(-c2ccnc3[nH]ccc23)s1)c1ccccc1 (stereo not shown) [GSK1269851] | 0% |
| Fc1ccc(-c2ncn(C3CCNCC3)c2-c2ccnc(Oc3ccc(-c4ccccc4)cc3)n2)cc1 [SB-245391] | 0% |
| Cl.c1ccc(-c2ccc3c(Nc4ccc5[nH]ncc5c4)ccnc3c2)nc1 [GW440137] | 0% |
| Cl.NC(=O)c1cccc(Nc2nccc(Nc3ccc(Oc4c(Cl)cccc4Cl)c(Cl)c3)n2)c1 [GW659009] | 0% |
| O=C(Nc1cccc(-c2nn3ncccc3c2-c2ccnc(Nc3ccccc3)n2)c1)c1c(F)cccc1F [GSK198271] | 6% |
| COC(=O)Nc1nc2ccc(Oc3ccc(NC(=O)Nc4cc(C(F)(F)F)ccc4F)cc3)cc2n1C.Cl [GW692089] | 0% |
| Oc1cc(Nc2ccnc3cc(I)ccc23)ccc1F [GW552771] | 0% |
| CC(C)c1nc(-c2cccc(NS(=O)(=O)c3c(F)cccc3F)c2F)c(-c2ccnc(Nc3ccc(N4CCOCC4)nc3)n2)s1 [GSK2008607] | 90.2% |
| CCn1c(-c2nonc2N)nc2c(C#CC(C)(C)O)nc(OC[C@H](N)c3ccccc3)cc21 [GSK943949] | 12% |
| CC(C)(C)c1ccc2nccc(Nc3cccc(O)c3)c2c1 [GW856795] | 0% |
